# From PubChem BioAssay
# An excerpt weighted towards active compounds, which were near 4.1% of everything screened.
# hgDAF12 agonist = agonists of H. glycines DAF-12 nuclear receptor; HEK293 GAL4-hgDAF12 UAS-luciferase reporter, agonist luminescence; normalized to butyrate control; activation, % at 6.8 µM; 370,000 tested, 1.8% active;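 active = activation above a cutoff set at the mean of all screened compounds plus 3 SD, cut at about 10% in these data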;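 also: 0% = DMSO wells and 100% = sodium butyrate wells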
# hcDAF-12 act = activators of H. contortus DAF-12 nuclear receptor; AID 652067; HEK293 hcDAF-12 lit1-tk-luc reporter, luminescence; 0% DMSO, 100% Δ7-dafachronic acid; activation, % at 6.8 µM; 370,000 tested, 1.4% active;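 active = activation above the mean of all tested compounds plus 3 SD, cut at about 5.5% in these data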;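 also: 100% = response to 3 µM Δ7-dafachronic acid high control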
# ssDAF12 agonist = activates DAF-12 receptor from parasite S. stercoralis; HEK293 ssDAF-12/GRIP1 lit1-tk-luc reporter, luminescence; % of 3 µM dafachronic acid response; activation, % at 6.8 µM; 370,000 tested, 1% active;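 active = activation above the mean over all tested compounds plus 3 SD, cut at about 0.9% in these data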;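 also: 0% = DMSO-only wells and 100% = 3 µM delta7-dafachronic acid wells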
# DAX1 inh-1 = inhibitors of DAX1 repression of SF-1 activated StAR promoter | HEK293T StAR-luciferase reporter, SF-1/DAX-1 repression relief | inhibition, % at 6.8 µM | 370,000 tested, 1.1% active;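 active = inhibition above the mean over all tested compounds plus 3 SD, cut at about 3.6% in these data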;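 also: 0% = DAX-1 cells with DMSO and 100% = cells lacking DAX-1 with DMSO; higher inhibition means more luminescence from relief of DAX-1 repression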
# DAX1 inh-2 = inhibitors of human orphan nuclear receptor DAX1 (NR0B1). P51843. HEK293 Gal4-DAX1 luciferase reporter, luminescence. inhibition, % at 6.75 µM. 340,000 tested, 0.99% active. AID 504766;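 active = inhibition above the mean over all tested compounds plus 3 SD, cut at about 4.2% in these data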;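 also: 0% = DAX1-transfected cells with DMSO and 100% = empty-vector control cells with DMSO; inhibition shows as a rise in luminescence from relieved DAX1 repression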
# Target sequence (P51843 207-470 limits assumed): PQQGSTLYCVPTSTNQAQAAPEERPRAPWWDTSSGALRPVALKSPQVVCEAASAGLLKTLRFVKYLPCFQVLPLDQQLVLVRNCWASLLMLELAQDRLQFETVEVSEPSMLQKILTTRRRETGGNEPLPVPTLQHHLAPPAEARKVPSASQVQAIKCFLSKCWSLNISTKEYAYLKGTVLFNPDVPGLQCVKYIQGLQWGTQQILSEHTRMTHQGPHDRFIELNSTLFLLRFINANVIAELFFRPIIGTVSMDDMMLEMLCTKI
# hgDAF12 conf = confirmation of H. glycines DAF-12 agonists; shares compounds with hgDAF12 agonist; HEK293 GAL4-hgDAF12 luciferase reporter, agonist mode; percent of butyrate response; activation, % at 6.8 µM; 3,300 tested, 80% active;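 active = mean activation over triplicate wells above the hit cutoff derived from the earlier primary screen, cut at about 11% in these data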;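 also: 0% = DMSO low control and 100% = 2 mM sodium butyrate high control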
# LXR ag 2 = activates human LXR-beta, counter-screen for DAF-12 agonists | activation, % at 6.8 µM | shares compounds with hgDAF12 agonist | HEK293 Gal4-LXR luciferase reporter, 24 h | 3,300 tested, under 10 active;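 active = mean activation of the triplicate above a set limit carried over from the primary screen, none filed active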
# * hit, by the source's call; · = no result given.
SMILES,hgDAF12 agonist,hcDAF-12 act,ssDAF12 agonist,DAX1 inh-1,DAX1 inh-2,hgDAF12 conf,LXR ag 2
O=C(NNC(=S)Nc1ccccc1)Nc1ccccc1,7.5,3.1,0.1,1.9,1.2,·,·
CSc1ccc(/C=N/NC(=O)c2ccccc2Cl)cc1,18.3*,3.6,-0.8,-1.4,1.4,13.0*,0.4
O=C(NCC1CCCO1)c1cc(-c2ccccc2F)no1 (configuration not stated),19.6*,5.6*,0.0,1.4,2.1,33.3*,0.5
COC(=O)C1=C(C)N(Cc2cccc(C(F)(F)F)c2)C(=NCc2cc(OC)c(OC)c(OC)c2)NC1c1ccc(F)cc1 (configuration not stated),0.3,3.2,-0.3,0.4,·,·,·
C/C(C=NNC(=O)CSc1nnc(-c2ccccc2)n1-c1ccc(C)cc1)=C\c1ccco1,-1.2,-1.7,-0.7,-0.1,·,·,·
O=C(NNC(=O)c1ccc2nc[nH]c2c1)c1ccccc1,-0.7,-1.1,-1.6,-0.1,-0.1,·,·
CC(=O)Nc1cccc(-c2nc3ccc(NC(C)=O)cc3s2)c1,18.9*,3.7,0.8,1.4,1.1,12.4*,0.6
Fc1ccc(-c2csc(N3CCOCC3)n2)cc1,5.2,1.5,-0.3,0.3,3.6,·,·
S=C(NCc1ccco1)Nc1ccc(Br)cc1Cl,13.2*,2.1,-1.2,0.1,·,3.8,0.2
Cc1ccc(NC(=O)CSc2nc3c([nH]c4ccccc43)c(=O)n2C)cc1,-3.3,2.8,0.0,-0.4,0.0,·,·
COc1ccc(-c2cc(C(=O)NN=Cc3ccc(C)s3)[nH]n2)cc1,4.9,-0.2,-0.8,-1.8,·,·,·
CC(=O)c1ccc(NC(=O)/C(Cl)=C/c2ccccc2)cc1,16.7*,3.7,0.3,3.4,1.9,12.0*,0.9
CCc1ccccc1NC(=O)CSc1nnc(CNC(=O)c2ccco2)n1C,-0.5,-0.7,-0.9,0.0,-1.6,·,·
COc1ccc(C2(C)NC(=O)N(CC(=O)Nc3ccc(-c4nc5ccc(C)cc5s4)cc3)C2=O)cc1 (configuration not stated),18.8*,2.2,0.1,3.6,·,11.0*,0.5
COc1ccc(NC(=O)c2sc(SCc3ccccc3)nc2N)cc1,-0.2,-1.0,-0.6,0.3,0.2,·,·
Cc1ccc(NC(=O)c2ccccc2N(C)S(=O)(=O)c2ccccc2)c(C)c1,-2.5,-3.5,-1.5,0.1,-1.0,·,·
COc1ccc(NC(=O)c2cc3ccccc3o/c2=N\NS(=O)(=O)c2ccc(C)cc2)cc1,14.2*,6.0*,0.0,2.3,1.7,12.6*,0.7
O=c1nc(N/N=C/c2c[nH]c3ccccc23)cn[nH]1,16.7*,3.6,0.5,2.7,-1.0,13.2*,0.6
Cc1cc(NC(=O)CSc2nc3c(cc2C#N)CCC3)no1,13.2*,3.7,-0.6,2.6,4.7*,15.2*,1.0
O=C(/C=C/c1ccccc1Cl)Nc1cccnc1,18.8*,4.8,0.8,3.2,1.6,21.4*,0.7
CCOCCCNC(=S)N(CCO)Cc1cc2cc3c(cc2[nH]c1=O)OCCO3,1.3,-0.9,-0.9,0.2,-0.8,·,·
COc1cc(Cl)c(C)cc1NC(=O)COC(=O)C1=NN(c2ccccc2)C(=O)CC1,-0.2,-0.2,-0.5,0.1,-0.5,·,·
COc1ccc(C(CNC(=O)CCNC(=O)c2ccc(Br)cc2)N2CCOCC2)cc1 (configuration not stated),0.9,-1.9,-0.4,-0.4,0.6,·,·
O=C(Nc1nsc(-c2ccccc2)n1)c1ccc(F)cc1,16.4*,2.7,-0.5,2.6,2.6,10.2,0.4
CC(C)[C@@H]1C(=O)N[C@H](Cc2cn(S(=O)(=O)c3ccccc3)c3ccccc23)C(=O)N1C,-1.8,0.8,-1.8,·,·,·,·
SMILES,hgDAF12 agonist,hcDAF-12 act,ssDAF12 agonist,DAX1 inh-1,DAX1 inh-2,hgDAF12 conf,LXR ag 2
COCCNC(=O)/C(C#N)=C/c1cc(C)n(C2CCCCC2)c1C,19.6*,3.5,0.1,4.0*,1.8,8.5,0.6
Cc1ccccc1CN1CCN(c2ccc(S(=O)(=O)N3CCCC3)cn2)CC1,2.7,0.1,-1.4,-0.2,-1.2,·,·
CCN(CC(=O)Nc1ccc(OC)cc1)CC(=O)Nc1cccc(C#N)c1,-3.1,0.7,-1.0,-0.3,1.0,·,·
COc1ccc(CNCC#Cc2ccc(C)cc2)c(OC)c1,-3.5,-1.8,-1.4,-0.7,·,·,·
Nc1c(OS(=O)(=O)c2ccccc2)cccc1OS(=O)(=O)c1ccccc1,17.5*,1.5,0.1,3.5,2.7,14.5*,0.7
CCC1(c2ccc(F)cc2)NC(=O)N(CC(=O)Nc2ccc3c(c2)OCCO3)C1=O (configuration not stated),-0.7,1.6,-1.3,3.5,0.5,·,·
COc1ccc(N/C=C/C(=O)c2ccc(Cl)cc2)cc1,13.3*,2.9,0.5,3.6,1.1,15.5*,0.9
CC1=C/C(=N\NC(=O)c2ccccc2)CC1,13.5*,2.6,-0.1,1.5,-0.1,1.1,0.1
CSc1ccc(/C=N/NC(=O)c2cccs2)cc1,16.0*,6.3*,0.4,2.5,·,17.9*,0.9
Cn1c(SCC2CCCCC2)nnc1-c1ccco1,14.5*,1.3,0.2,1.3,·,14.6*,0.4
COCCCN=C1NN=C(c2cc(C)n(Cc3ccco3)c2C)CS1,14.6*,2.3,1.6*,1.7,2.1,10.1,0.6
CC(=Nc1ccc(Br)cc1)c1sc2ccccc2c1O,13.3*,6.0*,0.0,1.9,3.7,20.5*,1.1
COc1ccc(C(=O)OCCN2CCN(C3CN(Cc4cn(Cc5ccccc5Cl)nn4)S(=O)(=O)C3)CC2)cc1OC (configuration not stated),-3.0,-3.0,-2.4,-3.0,·,·,·
COC(=O)N[C@H](C(=O)N[C@@H](Cc1ccccc1)[C@@H](O)CN(Cc1ccc(-c2ccccn2)cc1)NC(=O)[C@@H](NC(=O)OC)C(C)(C)C)C(C)(C)C,0.9,-2.6,-0.7,-1.2,·,·,·
CCc1ccc(C(=O)CN2CCSC2=N)cc1,19.8*,5.6*,0.7,3.4,1.5,16.6*,0.7
CCc1nc2c(OCC(=O)C(C)(C)C)cccn2c1N(C=O)CC(=O)N(C)C,3.8,-2.2,-1.0,-0.4,·,·,·
CCC1(c2ccc(F)cc2)NC(=O)N(CC(=O)Nc2ccc(-c3nc4ccc(C)cc4s3)cc2)C1=O (configuration not stated),19.8*,4.6,0.6,3.8*,1.5,15.9*,0.9
COCCNC(=O)/C(C#N)=C/c1cc(C)n(-c2ccc(C)cc2)c1C,21.6*,6.1*,0.0,3.4,0.4,14.8*,0.8
CN(C)C=NC(=O)c1cc(C(=O)c2ccc(C(C)(C)C)cc2)c[nH]1,14.0*,5.3,-0.8,4.4*,0.7,15.6*,0.8
O=C(COc1cc(F)ccc1[N+](=O)[O-])NCCN1C(=O)CSC1=O,23.2*,-1.8,-0.7,-0.3,-0.9,-1.3,0.0
Cc1csc(SCC(=O)Nc2nccs2)n1,1.5,0.9,-0.4,0.7,1.1,·,·
